Hit rate of the full screen: of about 1,200 compounds, about 650 (54%) were called active. Roughly 5% stayed inconclusive and do not appear here.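 How the source made its calls: active means signal-lowering curve whose fitted half-maximal concentration is at or below ten times the top valid dose tested; inconclusive means flat curve with 30 to 70% inhibition, or poor fit; inactive means signal increase, flat within 30%, or potency beyond limit.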 The set was probably picked from earlier hits. These entries were drawn from the full list. Results with a measured potency or affinity are listed apart.
experiment: EBV LMP1 TES2 canonical NF-kB signalling blockers – cell-based, HEK293, luciferase, cherry-pick, dose response (AID 588343); conditions: HEK293 LMP1 TES2 NF-kB luciferase reporter, 16 h; series mostly up to 35 µM; activity change, negative = inhibition: at the top concentration;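 further: 0% = median of neutral control wells and -100% = MG132 positive control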

Activity change, negative = inhibition, inactive:
CC(C)(C)c1nc2c(s1)CCc1onc(-c3ccc(Br)cc3)c1-2 -1.55%
O=C(O)c1ccc(C=NNC(=O)c2cccc3ccccc23)cc1 -11.7%
CS(=O)(=O)Nc1ccc(C2=NN(S(C)(=O)=O)C(c3ccccc3)C2)cc1 (stereo not drawn) 8.63%
CC(=O)NC(CCS(C)(=O)=O)C(=O)Nc1ccc(Cl)c(Cl)c1 (stereo not drawn) -1.94%
Cc1cc(C)c(OCCn2ccnc2)c(C)c1 26.1%
COCCn1c(SCCN2CCOCC2)nc2c1c(=O)[nH]c(=O)n2C 2.32%
CN1CCN(C(=O)C2=C[C@@H](C(C)(C)C)C[C@@H](OCc3ccc(CO)cc3)O2)CC1 7.97%
COC(=O)[C@H](C)[C@H]1C[C@]1(C)[C@H](NC(=O)OCc1ccccc1)c1ccccc1 -3.31%
Cc1nc(C)n(C(C)CNC(=O)c2ccco2)n1 (stereo not drawn) 10%
O=C1CCCN2N=C(SCC(=O)Nc3ccc(Br)cc3)SC2=N1 16.1%
CSc1nc(C)cc(C)c1C#N -9.57%
CC(=O)c1ccc(-n2nnnc2SCC(=O)N2CCc3ccccc3C2)cc1 -15.1%
CCSc1nnc(NC(=O)CSc2nnc(-c3c[nH]c4ccccc34)n2CC)s1 37.4%
COc1ccc(S(=O)(=O)N2CCN(CC(=O)Nc3cc(OC)cc(OC)c3)CC2)cc1 16.4%
Cc1cccc(S(=O)(=O)N2CCCc3ccccc32)c1 -11.4%
COc1ccc(C(=O)CN(CCC(=O)O)S(=O)(=O)c2ccc([N+](=O)[O-])cc2)cc1 -5.91%
COc1cc(C(c2sc3nc(C)nn3c2O)N2CCc3ccccc3C2)cc(OC)c1OC (stereo not drawn) -5.62%
O=C(OCc1ccccc1F)c1cc2ccccc2cc1O 17.9%
Nc1cc(=O)[nH]c(SCCSc2cc(Cl)ccc2Cl)n1 -26.3%
OCCN(CCO)CC(O)COCCC12CC3CC(CC(C3)C1)C2 (stereo not drawn) 22.3%
CN=C1S/C(=C\c2ccc(O)c(Br)c2)C(=O)N1C 5%
CC(=O)OCC(=O)[C@@]1(O)CC[C@H]2[C@@H]3CCC4=CC(=O)CC[C@]4(C)[C@H]3[C@@H](O)C[C@@]21C -18.4%
Cc1cccc(-n2c(O)c(C=Nc3c(C)n(C)n(-c4ccccc4)c3=O)c3ccccc3c2=O)n1 5.7%
O=c1c(O)c(-c2ccc(O)c(O)c2)oc2cc(O)cc(O)c12 17.5%
CN(Cc1ccccc1)c1nc(N)c([N+](=O)[O-])c(NCc2ccccc2)n1 26.4%
COc1ccccc1C(=O)Nc1c[nH]c(=O)[nH]c1=O -8.44%
COc1ccc(N2C(=O)C(Cl)=C(NCc3ccccc3)C2=O)cc1 0.637%
COc1ccc(N2Cc3cccc(C(=O)NC(C)CCc4ccco4)c3C2=O)cc1 (stereo not drawn) 2.7%
Cc1cc(=O)[nH]c(=S)[nH]1 -0.637%
C=CC[N+](C)(C)C/C(Cl)=C(\Cl)c1ccccc1 -4.54%
O=c1cc(C2CCCCC2)[nH]c(=O)[nH]1 -3.35%
CC(C)NC(=O)N(C)C[C@H]1Oc2c(NC(=O)Nc3ccc4c(c3)OCO4)cccc2C(=O)N([C@H](C)CO)C[C@@H]1C 15.6%
Cc1ccc(S(=O)(=O)N2CCN(C(=O)COC(=O)COc3ccc(Cl)cc3)CC2)c(C)c1 10.8%
CCC(C)N1C(=O)CCC1C(=O)N1CCN(c2ccc(F)cc2)CC1 (stereo not drawn) 2%
COc1cc2cc(C(=O)N3CCN(c4ccccc4OC)CC3)[nH]c2cc1OC 13.6%
O=C1c2cccc3c(O)ccc(c23)C(=O)N1c1ccc(Cl)cc1 -19.5%
O=C(CC(c1ccc(F)cc1)c1ccco1)N1CCOCC1 (stereo not drawn) 14.7%
Fc1cccc(Cl)c1/C=N/n1c(-c2cccnc2)n[nH]c1=S 6.16%
O=C(NCc1ccco1)C1CC(=O)N(c2cccc(Cl)c2)C1 (stereo not drawn) -0.017%
COc1ccc(/C=C/C(=O)OCC(=O)NCc2ccco2)cc1OC 4.97%
COc1cc(NCCCCCCN)c2ncccc2c1OC -15.4%
O=C(Nc1ccc(F)c(F)c1)C1CCCCC1 -11.7%
COC(=O)c1ccccc1NC(=O)CSc1nnnn1C 0.333%
Cc1ccc(S(=O)(=O)N2CCN(C(=O)CSc3nnnn3C)C2)cc1 9.83%
O=C1c2ccccc2C(O)N1Cc1ccccc1 (stereo not drawn) 4%
Cc1cc(=S)[nH]c2ccccc12 6.14%
Cc1ccc(-n2c(=O)c3c(c4cc(C)ccc4n3C)n(CC(=O)NCC3CCCO3)c2=O)cc1 (stereo not drawn) 12.9%
COC(=O)c1c(O)ccc(Oc2ccccc2)c1C(=O)OC -3.74%
NC(=O)OCC(COC(N)=O)c1ccccc1 12.9%
CC1CCN(CCOc2ccc(C(=O)c3ccccc3)cc2)CC1 5.09%
O=C(O)c1ccccc1Nc1cccc(OCc2ccc3ccccc3n2)c1 1.96%
CCN(CC)S(=O)(=O)c1ccc(N=NC2=C(O)CCCC2=O)cc1 2.7%
Cc1cc(NC(=O)CSc2ccnc(=O)[nH]2)no1 0.208%
COC(=O)c1c(NC(=O)c2nn(C)cc2Cl)sc2c1CCCC2 62%
Nc1ccccc1SC1CC(=O)N(c2ccccc2Cl)C1=O (stereo not drawn) 10.9%
Cc1ccc(S(=O)(=O)N[C@H](C(=O)N2CCC(C(=O)N[C@@H](CC(=O)O)C(=O)O)CC2)C(C)C)cc1 -7.64%
CCCSc1ccc([C@@H]2[C@H]3C(=O)N(C)C(=O)[C@H]3[C@]3(C(=O)OC)CCCN23)cc1OC 6.82%
CC(C)N1CCN(c2ccc(OC[C@H]3CO[C@](Cn4cncn4)(c4ccc(Cl)cc4Cl)O3)cc2)CC1 117%
COC(=O)C1=C(C(=O)c2ccccc2)C(c2ccccc2)n2nnnc2N1 (stereo not drawn) -4.39%
Cc1cc(C)n2nc(CC(=O)NC3CCCCCC3)nc2n1 1.1%
Cc1cc(=O)[nH]c(N/N=C/c2ccc(C)o2)n1 11.1%
Cc1cc(C)c2sc(NC(=O)C3CC3)nc2c1 19.8%
CCSC1=C(C#N)C(c2ccc(C)o2)CC(=O)N1 (stereo not drawn) -3.06%
CC(=O)/C=C/c1ccccc1O -0.887%
COc1ccc(-c2csc(Nc3cccc(C)n3)n2)cc1OC 35%
CCOC(=O)c1c(NC(=O)C2C3CCC(O3)C2C(=O)O)sc(C)c1-c1ccc(F)cc1 (stereo not drawn) 12.8%
CCN1C(=O)[C@@H]2[C@@H](c3ccc(-c4ccc(Cl)c(Cl)c4)cc3)N3CCC[C@@]3(C(=O)OC)[C@@H]2C1=O -24.3%
COc1ccc([C@H]2N[C@]3(CCCN(Cc4ccco4)C3=O)[C@H]3C(=O)N(Cc4ccccc4)C(=O)[C@@H]23)cc1 19.1%

From PubChem BioAssay AID588343 (Broad Institute, 2011)
